Assay outcomes from PubChem BioAssay.
Hits are enriched below; roughly 17% of the tested compounds scored in any of these assays.
DT40 TDP1 no CPT – qHTS for Inhibitors of human tyrosyl-DNA phosphodiesterase 1 (TDP1): qHTS in cells in absence of CPT. DT40 Tdp1-/- hTDP1 cells, no CPT, ATP luminescence, 48 h. Potency, µM (titrated, usually from 46.2 µM), for inactives: at the highest dose activity change, negative = growth inhibition, usual class: inhibitors. 15% of 420,000 active; also: % is scaled to controls: 0 for no effect and ±100 for the full control effect; nearly all actives have a fitted effect of over 55% in size
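DT40 Tdp1-/-;hTDP1 cells, no CPT (DMSO vehicle only), 400 cells/well; compounds pin-transferred; ≥48 hr, 37 °C; CellTiter-Glo 30 min RT dark, luminescence read.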
HepG2 tox – HepG2 cytotoxicity, counter-screen for TGF-b inhibitors. Potency, µM (titrated, usually from 46.1 µM), without a hit: top-dose activity change, negative = cytotoxicity, most hits filed as cytotoxic. HepG2 CAGA-GFP viability, ATP luminescence, 18 h. 0.76% of 410,000 active
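CellTiter-Glo luminescence gave cytotoxicity after 18 hours at 37 degrees C. The cells were HepG2 CAGA-GFP in 1% FBS DMEM, stimulated with 500 pg/mL TGF-beta after compound addition. %Activity was normalised to no-cell wells (complete cell-killing) and DMSO (no toxicity), and curves were fitted and classified.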
HT1080 IDH1KD tx – toxicity to HT-1080 IDH1 knockdown cells (counter line). HT-1080 IDH1 knockdown viability, ATP luminescence, 48 h. Potency, µM (doses to about 46.1 µM), for the others: at the highest dose activity, negative = toxicity, hits mostly cytotoxic. 2% of 360,000 active;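 also: 0% = DMSO wells and -100% = cell-free medium wells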
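Using the IDH1-knockdown HT-1080 line run in the same batch and compound series as the NT line, viability after 48 h at 37 °C was determined by CellTiter-Glo luminescence and expressed as % activity.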
DT40 TDP1 CPT – DT40-hTDP1 cell growth loss with CPT | chicken DT40 Tdp1-/-;hTDP1 cells + 20 nM CPT, ATP luminescence, 48 h | Potency, µM (titrated, usually from 46.2 µM), for inactives: top-dose activity change, negative = growth inhibition, usual class: inhibitors | 12% of 420,000 active | AID 686979; also: % is scaled to controls: 0 for no effect and ±100 for the full control effect; nearly all actives have a fitted effect of over 55% in size
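Chicken DT40 Tdp1-/- cells complemented with human TDP1, 400 cells/well, exposed to compounds plus 20 nM camptothecin for at least 48 h at 37 C; viability read as ATP content by CellTiter-Glo luminescence.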
TGFb inhibitor – inhibitors of TGF-b signaling; HepG2 CAGA-GFP TGF-b/SMAD3 reporter, GFP fluorescence, 18 h; TGF-beta stimulated, 500 pg/mL final; Potency, µM (doses to about 46.1 µM), without a hit: at the top dose activity, negative = inhibition, actives largely listed as inhibitors; 1.2% of 410,000 active; also: % is scaled to controls: 0 for no effect and ±100 for the full control effect; nearly all actives have a fitted effect of over 65% in size
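HEPG2 CAGA-GFP reporter cells (1000/well, DMEM with 1% FBS) received compounds, then recombinant TGF-beta at 500 pg/mL final for 18 hours at 37 degrees C. Per-cell GFP summed per well was normalised to unstimulated and stimulated DMSO controls before curve fitting.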
HT1080NT lethal – kills 2HG-producing HT-1080-NT fibrosarcoma cells | HT-1080-NT fibrosarcoma viability, CellTiter-Glo ATP luminescence, 48 h | Potency, µM (titrated, usually from 46.1 µM), for the others: at the highest dose activity, negative = less viability, actives largely listed as cytotoxic | 1.6% of 360,000 active | AID 686970;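 also: NT is the 2HG producing partner of a matched IDH1 knockdown line; 0% = DMSO-treated cells and -100% = media-only wells without cells; nearly all actives have a fitted effect of over 55% in size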
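Viability of the 2HG-overproducing fibrosarcoma line after 48 hours of compound exposure at 37 degrees C was determined by luminescence with CellTiter-Glo, and concentration-effect curves were then fitted and categorized.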
An asterisk follows results filed as active; ? = inconclusive; nt = not tested or not shown; [ ] = dose if it differs, or a comment. Calls follow the shape of the dose curve; as a rule, active = well fitted curve in the direction sought with a large enough effect; inconclusive = small, poorly fitted or top-dose-only effect, or another doubt; inactive = no such curve, though single readings can be large; an effect the other way counts as inactive or inconclusive. Potency is read from the fitted curve at half-maximal effect.

SMILES | DT40 TDP1 no CPT | HepG2 tox | HT1080 IDH1KD tx | DT40 TDP1 CPT | TGFb inhibitor | HT1080NT lethal
O=C1CSC(=S)N1N=Cc1ccc2c(c1)OCO2 | ? | -13% | 8% | ? | -10% | 0%
Cc1cccc(-n2ncc3c(NCc4ccccc4)ncnc32)c1 | 6.5µM* | -21% | 18µM* | 4.6µM* | ? | ?
Cc1c(OC(C)C(=O)NCc2ccncc2)ccc2c3c(c(=O)oc12)CCCC3 (stereo not drawn) | ? | -16% | -15% | 21µM* | 0% | -1%
Cc1csc2nc(CNS(=O)(=O)c3ccc(-c4ccccc4)cc3)cn12 | 18µM* | -33% | -2% | ? | -20% | ?
COc1ccc(/C=C/C(=O)c2ccc(C)c([N+](=O)[O-])c2)cc1O | 13µM* | 20µM* | ? | ? | 18µM* | -12%
CC/C(=N\N=C(/CC)c1ccccc1N)c1ccccc1N | 23µM* | 10% | 2% | 29µM* | 19% | -1%
O=C(O)c1[nH]c(-c2ccccc2)c2c1C(=O)N(C1CC1)C2=O | ? | -20% | 6% | -25% | -2% | 23%
Cc1ccc(N2CCN(C(=O)N3CCCC3)CC2)cc1C | 8% | -9% | 2% | 21µM* | 19% | 3%
Cc1ccc(S(=O)(=O)NC(=O)Nc2ccc(N(C)C)cc2)cc1 | 16µM* | -94% | ? | 21µM* | ? | -29%
C/C=C/c1ccc(OCCN2CCc3ccccc3C2)c(OC)c1 | ? | -33% | ? | ? | -55% | -2%
Cc1occc1C(=O)NC(C)C12CC3CC(CC(C3)C1)C2 (stereo not drawn) | ? | -6% | 4% | ? | 17% | 9%
Cc1ccc(OCCN(C)C(=O)C2CCC(=O)N(CCCN3CCOCC3)C2)cc1 (stereo not drawn) | 22% | 0% | -1% | 0% | -4% | 1%
CN(c1ccc(Cl)cc1)c1cc2c(c3c1ccn3C)C1CCC2O1 (stereo not drawn) | 23µM* | -3% | -22% | ? | -3% | -16%
CCN(CC)C(=O)Cn1cc(C(=O)C(=O)N2CCN(c3ccc([N+](=O)[O-])cc3)CC2)c2ccccc21 | 7.3µM* | -4% | -13% | 6.5µM* | 17% | 0%
CC1OCC23CC[C@@]4(C)CCC(C)(C)C[C@H]4[C@]2(C)CCC12C3CC[C@@]1(C)C2C(=O)CC(=O)[C@@H]1C (stereo partly drawn) | -4%[9.04 µM] | nt | nt | 14%[9.04 µM] | nt | nt
Cc1cccc(OCc2occc2C(=O)Nc2cccc(-n3cnnn3)c2)c1 | 0% | 3% | -14% | -23% | 9% | -28%
O=C1/C(=C/Nc2ccc3c(c2)OCO3)CCc2ccccc21 | ? | -68% | ? | 26µM* | ? | ?
O=C(c1nc2ccccn2c1CNCCCn1cccn1)N1CCCC1 | -17% | -1% | 7% | 10% | -3% | -5%
Cc1ccc(S(=O)(=O)ON2C(=O)c3cccc4cccc(c34)C2=O)cc1 | 16µM* | 21% | 0% | ? | 19% | -8%
O=C(Nc1ccc(Cl)cc1)c1ccc(-n2cccn2)c([N+](=O)[O-])c1 | 15µM* | -26% | -28% | 23µM* | -4% | ?
CC1(C(=O)Nc2cccc(NS(C)(=O)=O)c2)Cc2c(-c3ccc(C(N)=O)cc3)ccnc2O1 (stereo not drawn) | -5% | 3% | 13% | -16% | 12% | 7%
COc1cccc(C(=O)/C=C/c2ccc(SC)cc2)c1 | ? | -49% | ? | ? | -26% | -3%
Cc1ccc(-c2cc3cccc[n+]3cc2-c2ccc(C)cc2)cc1 | 1.2µM* | -13% | ? | 0.65µM* | ? | ?
